From paper PMC5349851, “Combinatorial bZIP dimers display complex DNA-binding specificity landscapes”

Tests used:
Assay in all cases: SELEX-seq (CSI, HT-SELEX, round 3); SELEX-seq: 1x PBS (10 mM phosphate, 137 mM NaCl, 2.7 mM KCl) pH 7.6, 2.5 mM DTT, 50 ng/ul poly dI-dC, 0.1% BSA, 50 nM biotinylated bZIP (1:3 with partner for heterodimers), 100 nM library, room temperature, 1 h, 3 rounds; high values mean tight binding
Settings in all cases: protein: recombinant;recombinant; copies: 1;1; dsDNA, one strand shown
[1] = molecular target: T1, JUNB;BATF2 (Homo sapiens;Homo sapiens, UniProt P17275;Q8N1L9 259-332;8-85, |)
T1 sequence 1: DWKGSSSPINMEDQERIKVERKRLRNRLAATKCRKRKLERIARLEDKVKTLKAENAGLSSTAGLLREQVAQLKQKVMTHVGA
T1 sequence 2: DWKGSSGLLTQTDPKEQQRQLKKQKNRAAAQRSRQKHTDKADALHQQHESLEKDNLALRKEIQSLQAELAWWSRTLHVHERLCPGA

[2] = molecular target: T2, JUNB;CREBZF (Homo sapiens;Homo sapiens, UniProt P17275;Q9NS37 259-332;195-272, |)
T2 sequence 1: T1 sequence 1
T2 sequence 2: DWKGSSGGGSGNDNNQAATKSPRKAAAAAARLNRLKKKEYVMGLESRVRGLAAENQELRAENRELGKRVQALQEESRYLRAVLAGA

[3] = molecular target: T3, BATF;HLF (Homo sapiens;Homo sapiens, UniProt Q16520;Q16534 17-90;216-293, |)
T3 sequence 1: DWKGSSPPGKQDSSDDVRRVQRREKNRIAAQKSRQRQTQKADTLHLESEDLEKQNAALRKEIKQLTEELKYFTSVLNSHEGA
T3 sequence 2: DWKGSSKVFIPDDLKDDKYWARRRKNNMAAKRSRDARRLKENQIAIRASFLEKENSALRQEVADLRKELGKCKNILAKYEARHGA

[4] = molecular target: T4, BATF;NFIL3 (Homo sapiens;Homo sapiens, UniProt Q16520;Q16649 17-90;64-134, |)
T4 sequence 1: T3 sequence 1
T4 sequence 2: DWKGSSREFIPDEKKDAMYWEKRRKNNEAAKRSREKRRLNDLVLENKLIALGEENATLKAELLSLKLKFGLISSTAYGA

[5] = molecular target: T5, FOSL1;CEBPE (Homo sapiens;Homo sapiens, UniProt P15407;Q15744 96-169;195-267, |)
T5 sequence 1: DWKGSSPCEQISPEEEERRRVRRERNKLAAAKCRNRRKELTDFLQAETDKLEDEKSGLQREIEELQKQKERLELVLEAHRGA
T5 sequence 2: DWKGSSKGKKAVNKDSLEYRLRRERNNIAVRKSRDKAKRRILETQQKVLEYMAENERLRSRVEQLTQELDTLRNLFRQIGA

[6] = molecular target: T6, FOSL1;FOSL1 (Homo sapiens;Homo sapiens, UniProt P15407;P15407 96-169;96-169, |)
T6 sequence 1: T5 sequence 1
T6 sequence 2: T5 sequence 1

[7] = molecular target: T7, FOSL1;NFE2 (Homo sapiens;Homo sapiens, UniProt P15407;Q16621 96-169;221-337, |)
T7 sequence 1: T5 sequence 1
T7 sequence 2: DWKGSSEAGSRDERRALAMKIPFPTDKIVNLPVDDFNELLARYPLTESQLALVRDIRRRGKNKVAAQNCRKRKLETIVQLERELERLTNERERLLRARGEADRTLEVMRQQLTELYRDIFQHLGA

[8] = molecular target: FOS;BATF (Homo sapiens;Homo sapiens, UniProt P01100;Q16520 128-201;17-90, |)
[9] = molecular target: FOS;FOSL1 (Homo sapiens;Homo sapiens, UniProt P01100;P15407 128-201;96-169, |)
[10] = molecular target: FOS;NFE2 (Homo sapiens;Homo sapiens, UniProt P01100;Q16621 128-201;221-337, |)
Sequence of FOS;NFE2 (P01100 other isoform, or with tags, fused parts or gaps |): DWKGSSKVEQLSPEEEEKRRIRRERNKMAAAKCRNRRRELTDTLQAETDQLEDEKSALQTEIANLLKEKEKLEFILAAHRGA

Sequence of FOS;BATF (P01100 other isoform, or with tags, fused parts or gaps |, chain 1 of 2, one chain of several): as the sequence (P01100 other isoform, or with tags, fused parts or gaps |) above
Sequence of FOS;FOSL1 (P01100 other isoform, or with tags, fused parts or gaps |): as above

Which results are given for ATGACGCAAT?
binding signal [1]: 0.00872 relative CSI intensity (max = 1); binding signal [2]: 0.0122 relative CSI intensity (max = 1); binding signal [3]: 0.105 relative CSI intensity (max = 1); binding signal [4]: 0.155 relative CSI intensity (max = 1); binding signal [5]: 0.0294 relative CSI intensity (max = 1); binding signal [6]: 0.0097 relative CSI intensity (max = 1); binding signal [7]: 0.18 relative CSI intensity (max = 1); binding signal [8]: 0.00539 relative CSI intensity (max = 1); binding signal [9]: 0.0408 relative CSI intensity (max = 1); binding signal [10]: 0.0862 relative CSI intensity (max = 1)

How did the binding signal [1] turn out when ATGACGTCAT was run?
The binding signal was 1 relative CSI intensity (max = 1).

What about the binding signal [2] of the same sequence?
The binding signal was 1 relative CSI intensity (max = 1).

And the binding signal [3]?
The binding signal was 0.814 relative CSI intensity (max = 1).

And the binding signal [4]?
The binding signal was 1 relative CSI intensity (max = 1).

What about the binding signal [5] of the same sequence?
Its binding signal is 0.0518 relative CSI intensity (max = 1).

And the binding signal [6]?
Its binding signal is 1 relative CSI intensity (max = 1).

And the binding signal [7]?
Its binding signal is 0.466 relative CSI intensity (max = 1).

And the binding signal [8]?
The binding signal was 1 relative CSI intensity (max = 1).

And the binding signal [9]?
The binding signal was 0.96 relative CSI intensity (max = 1).

What about the binding signal [10] of the same sequence?
The binding signal was 0.106 relative CSI intensity (max = 1).

How did the binding signal [1] turn out when ATGATGCAAT was run?
Its binding signal is 0.00121 relative CSI intensity (max = 1).

And the binding signal [2]?
Its binding signal is 0.00786 relative CSI intensity (max = 1).

And the binding signal [3]?
The binding signal was 0.179 relative CSI intensity (max = 1).

What about the binding signal [4] of the same sequence?
The binding signal was 0.0609 relative CSI intensity (max = 1).

And the binding signal [5]?
Its binding signal is 0.0136 relative CSI intensity (max = 1).

What about the binding signal [6] of the same sequence?
The binding signal was 0.00963 relative CSI intensity (max = 1).

What about the binding signal [7] of the same sequence?
The binding signal was 0.12 relative CSI intensity (max = 1).

And the binding signal [10]?
Its binding signal is 0.0393 relative CSI intensity (max = 1).

Which binding signal [1] does the source give for ATGACGTAAT here?
Its binding signal is 0.0936 relative CSI intensity (max = 1).

And the binding signal [2]?
Its binding signal is 0.0382 relative CSI intensity (max = 1).

What about the binding signal [3] of the same sequence?
The binding signal was 0.71 relative CSI intensity (max = 1).

And the binding signal [4]?
The binding signal was 0.786 relative CSI intensity (max = 1).

And the binding signal [5]?
Its binding signal is 0.00904 relative CSI intensity (max = 1).

What about the binding signal [6] of the same sequence?
The binding signal was 0.0331 relative CSI intensity (max = 1).

And the binding signal [7]?
Its binding signal is 0.129 relative CSI intensity (max = 1).

What about the binding signal [8] of the same sequence?
Its binding signal is 0.0179 relative CSI intensity (max = 1).

What about the binding signal [9] of the same sequence?
Its binding signal is 0.0348 relative CSI intensity (max = 1).

What about the binding signal [10] of the same sequence?
The binding signal was 0.0286 relative CSI intensity (max = 1).

How did the binding signal [2] turn out when ATGACGGAAT was run?
Its binding signal is 0.00176 relative CSI intensity (max = 1).

And the binding signal [7]?
Its binding signal is 0.0575 relative CSI intensity (max = 1).

And the binding signal [9]?
The binding signal was 0.0281 relative CSI intensity (max = 1).

What about the binding signal [10] of the same sequence?
Its binding signal is 0.00162 relative CSI intensity (max = 1).

How did the binding signal [1] turn out when CCTGACGTCA was run?
Its binding signal is 0.0149 relative CSI intensity (max = 1).

What about the binding signal [3] of the same sequence?
The binding signal was 0.0974 relative CSI intensity (max = 1).

What about the binding signal [5] of the same sequence?
Its binding signal is 0.00153 relative CSI intensity (max = 1).

And the binding signal [6]?
Its binding signal is 0.0039 relative CSI intensity (max = 1).

What about the binding signal [7] of the same sequence?
The binding signal was 0.0335 relative CSI intensity (max = 1).

And the binding signal [8]?
Its binding signal is 0.0057 relative CSI intensity (max = 1).

What about the binding signal [10] of the same sequence?
The binding signal was 0.00384 relative CSI intensity (max = 1).
